Data taken from PubChem BioAssay (EPA / NIEHS).
Where “and” joins values, the source holds several entries; their conditions need not be identical. Equal entries are not always repeated. More than one record can exist for a structure, and the calls need not agree. Calls of active or inactive are those of the source. How the source made its calls: active means hit-call score of the fitted dose curve at least 0.9, where 1 is the maximum; inactive means score below 0.9.

Experiment: CCTE_Shafer_MEA_dev_per_network_spike_spike_percent: CCTE's Neural Network Formation Assay for Percent of Spikes in a Network Spike, Shafer Lab (AID 2284054)
Description: CCTE_Shafer_MEA_dev assay is conducted using Axion Biosystems 48 well microelectrode array (MEA) plates and Maestro recording system. Each well of the MEA plate contains a grid of 16 microelectrodes embedded in the culture surface. Electrically active cells, such as neurons, can be cultured over the electrodes, and electrical activity in these cells can be recorded extracellularly. The spontaneous firing of neurons is captured from each electrode on a microsecond timescale providing both temporally and spatially precise data. […] The CCTE_Shafer_MEA_dev assay uses primary cultures of rat cortical neurons. Recordings are made on days post-plating 5, 7, 9 and 12. As these cultures mature over time, neural networks develop functional activity and form cohesive networks in which electrical activity can be highly coordinated. CCTE_Shafer_MEA_dev_per_network_spike_spike_percent is 1 of 19 assay components of the CCTE_Shafer_MEA_dev assay. It measures the percent of spikes (action potential firings) in a network spike (temporally-clustered group of spikes across multiple electrodes) as the number of spikes that occur within a 0.05 s time window at the peak of a network spike divided by the total number of spikes during a recording in a microelectrode array (MEA) using Axion Biosystems Maestro 768 channel amplifier with the AxIS adaptive spike detector. To collapse across multiple recordings made on days post-plating 5, 7, 9 and 12, the trapezoidal area-under-the-curve of the component is calculated.Data from the assay component CCTE_Shafer_MEA_dev_per_network_spike_spike_percent was analyzed into 1 assay endpoint. This assay endpoint, CCTE_Shafer_MEA_dev_per_network_spike_spike_percent, was analyzed in the negative analysis fitting direction relative to DMSO as the negative control and baseline of activity. Using a type of functional reporter, gain or loss-of-signal activity can be used to understand electrical activity.
On the day prior to culture, each well was coated thoroughly with 150 uL of 0.05% polyethyleneimine (PEI, Sigma Cat P3143) in 50 mM HEPES (Sigma Cat H7523) at a pH of 8. The plate was incubated at 37C for one hour. PEI was rinsed out with 500 uL of sterile water three times. Plates were stored at 4C until the day of culture. This culture was plated at a seeding density of 1.5 x 10^5 cells/well on a 48-well MEA plate, prepared as described above. Cells were administered via a 25 uL media/laminin ([…]; Sigma Cat L2020-1MG) drop directly onto the microelectrode array, as adding the cells with the laminin results in better attachment than pre-coating with laminin. After 2 hours, an additional 475 uL of cortical media was added and the cells returned to the incubator. Exposure starts at day 0 of plating and is continued over twelve days of network development until the experiment is terminated. Cells are fed with fresh medium on DIV 5 and 9, following the recordings on those days. The entire volume of media in the well is exchanged and any vehicle or compound treatment is renewed. Complete details are found in OP-NHEERL/ISTD/SBB/TJS/2015-03-r0 (available on request, email shafer.tim@epa.gov). Measurement of the electrical activity is non-invasive, and recordings can be made from the same plate over multiple different days of the culture. In cortical neurons, this allows for the measurement of extracellular action potentials over the period during which networks form in the MEA plate.
In the case of CCOP(=S)(OCC)SCCSCC, the outcome is reported as “inactive”.
For C=C(C)[C@H]1Cc2c(ccc3c2O[C@@H]2COc4cc(OC)c(OC)cc4[C@@H]2C3=O)O1, the AC50 was 16.8 nM (active) and 13.3 nM (active).
With S=C1NCCN1 the outcome was “inactive”.
For COP(=O)(NC(C)=O)SC (stereo unspecified), the outcome was “inactive”.
In the case of CCCSP(=O)(OCC)Oc1ccc(Br)cc1Cl (stereo unspecified), the outcome is reported as “inactive”.
In the case of C[Si](Cn1cncn1)(c1ccc(F)cc1)c1ccc(F)cc1, the AC50 is reported as 20.1 µM (active).
In the case of C#CCC1=C(C)C(OC(=O)C2C(C=C(C)C)C2(C)C)CC1=O (stereo unspecified), the AC50 is reported as 2.64 µM (active).
In the case of CSC1=N[C@@](C)(c2ccccc2)C(=O)N1Nc1ccccc1, the outcome is reported as “inactive”.
In the case of CN1COCN(Cc2cnc(Cl)s2)C1=N[N+](=O)[O-], the outcome is reported as “inactive”.
In the case of CC(C)N(C(=O)SCC(Cl)=C(Cl)Cl)C(C)C, the AC50 is reported as 15 µM (active).
In the case of O=[N+]([O-])c1cc(C(F)(F)F)c(Cl)c([N+](=O)[O-])c1Nc1ncc(C(F)(F)F)cc1Cl, the AC50 is reported as 0.742 µM (active).
For CC(Oc1cccc(Cl)c1)C(=O)O (stereo unspecified), the outcome was “inactive”.
In the case of CCOP(=S)(OCC)OC(Cl)C(Cl)(Cl)Cl (stereo unspecified), the AC50 is reported as 26.7 µM (active) and 18.6 µM (active).
For COP(=O)(OC)C(O)C(Cl)(Cl)Cl (stereo unspecified), the AC50 was 50 µM (active) and 15 µM (active).
For CCCSP(=O)(OCC)SCCC, the AC50 was 24.3 µM (active) and 26.5 µM (active).
With CCOP(=S)(Oc1cnc(C(C)(C)C)nc1)OC(C)C (stereo unspecified) the AC50 was 84.5 µM (active) and 23 µM (active).
With CCOP(=O)(NC(C)C)Oc1ccc(SC)c(C)c1 (stereo unspecified) the outcome was “inactive” and the AC50 was 11.7 µM (active).
In the case of CN(C)[C@@H]1C(=O)C(C(N)=O)=C(O)[C@@]2(O)C(=O)C3=C(O)c4c(O)cccc4[C@@](C)(O)[C@H]3[C@H](O)[C@@H]12, the AC50 is reported as 89.4 µM (active).
For CCOP(=S)(OCC)Oc1ccc2c(C)c(Cl)c(=O)oc2c1, the AC50 was 82.2 µM (active).
In the case of CC(=NC#N)N(C)Cc1ccc(Cl)nc1, the outcome is reported as “inactive”.
With CC1=NNC(=O)N(/N=C/c2cccnc2)C1 the outcome was “inactive”.
In the case of CCOP(=O)(SC(C)CC)N1CCSC1=O (stereo unspecified), the outcome is reported as “inactive”.
With CC[C@H](C)[C@H]1O[C@]2(C=C[C@@H]1C)C[C@@H]1C[C@@H](C/C=C(\C)[C@@H](O[C@H]3C[C@H](OC)[C@@H](O[C@H]4C[C@H](OC)[C@@H](NC)[C@H](C)O4)[C@H](C)O3)[C@@H](C)/C=C/C=C3\CO[C@@H]4[C@H](O)C(C)=C[C@@H](C(=O)O1)[C@]34O)O2 the outcome was “inactive” and the AC50 was 0.517 µM (active).
With CCOP(=S)(OCC)Oc1cc(C)nc(C(C)C)n1 the outcome was “inactive” and the AC50 was 77 µM (active).
In the case of CCOC(=O)CC(SP(=O)(OC)OC)C(=O)OCC (stereo unspecified), the outcome is reported as “inactive”.
In the case of C[N+]1(C)CCCCC1, the outcome is reported as “inactive”.
With COP(=O)(OC)OC(Br)C(Cl)(Cl)Br (stereo unspecified) the AC50 was 8.6 µM (active) and 12 µM (active).
For CCCCSP(=O)(SCCCC)SCCCC, the AC50 was 68.3 µM (active) and 49.9 µM (active).
With CCOP(=O)(OCC)Oc1cc(C)nc(C(C)C)n1 the outcome was “inactive”.
For CON=C(C(=O)OC)c1ccccc1CON=C(C)c1cccc(C(F)(F)F)c1, the AC50 was 981 nM (active) and 686 nM (active).
For CC(C)[C@H](C(=O)O[C@H](C#N)c1cccc(Oc2ccccc2)c1)c1ccc(Cl)cc1, the AC50 was 0.732 µM (active).
With CC(C)=CC1C(C(=O)OCN2C(=O)C3=C(CCCC3)C2=O)C1(C)C (stereo unspecified) the outcome was “inactive”.
For CCOP(=S)(OCC)Oc1ccc([N+](=O)[O-])cc1, the outcome was “inactive”.
